According to PubChem BioAssay AID1851 (National Center for Advancing Translational Sciences (NCATS), 2009):
The campaign covered roughly 16,000 compounds. About 5,700 (36%) were called active. Another 24% or so got no clear call; they are omitted. Calls follow the shape of the dose curve; as a rule, active = well fitted curve in the direction sought with a large enough effect; inconclusive = small, poorly fitted or top-dose-only effect, or effect the other way; inactive = no such curve, though single readings can be large or run the other way. The list shows a part of the results.

biological target: Cytochrome P450 1A2 (Homo sapiens) (UniProt P05177); test: Cytochrome panel assay with activity outcomes; conditions: recombinant CYP, pro-luciferin dealkylation, luminescence, p450-cyp1a2; series mostly up to 57.1 µM; activity, negative = inhibition: at the top concentration
Sequence (P05177 whole entry, looked up): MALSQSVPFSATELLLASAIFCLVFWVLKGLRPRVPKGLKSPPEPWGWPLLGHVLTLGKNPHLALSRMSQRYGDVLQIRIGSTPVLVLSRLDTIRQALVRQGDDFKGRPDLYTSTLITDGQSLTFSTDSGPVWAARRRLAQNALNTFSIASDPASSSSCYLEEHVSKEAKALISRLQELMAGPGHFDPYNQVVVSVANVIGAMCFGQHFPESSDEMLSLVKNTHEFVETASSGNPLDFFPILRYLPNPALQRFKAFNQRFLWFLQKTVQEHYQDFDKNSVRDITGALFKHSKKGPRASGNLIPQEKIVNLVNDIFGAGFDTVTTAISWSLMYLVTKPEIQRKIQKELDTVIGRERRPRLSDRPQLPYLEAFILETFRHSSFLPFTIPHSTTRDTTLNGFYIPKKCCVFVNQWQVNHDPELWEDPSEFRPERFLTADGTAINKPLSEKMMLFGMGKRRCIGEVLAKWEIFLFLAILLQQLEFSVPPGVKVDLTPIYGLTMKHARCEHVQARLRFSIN
% is scaled to controls: 0 for no effect and ±100 for the full control effect.

Row | Compound | AC50 | activity, negative = inhibition
1 | CC(=O)O[C@]12CC[N@+]3(C)CCCC[C@@H]3[C-]1Nc1ccccc12 | – | -11% [at 11.4 µM] (inactive)
2 | CCCc1nnc(SCC(=O)N2CCCCC2)n1CC1CCCO1 (stereo unspecified) | – | 0.426% (inactive)
3 | COc1ccc(CNc2ncncc2-c2ccccc2C(F)(F)F)c(OC)c1 | 15800 nM (active) | –
4 | COC(=O)[C@@H]1CC[C@H](C)[C@@H](c2ccc(C)cc2)N1C(=O)c1ccc(/C=N\OC[C@@H](O)[C@H]2O[C@H]3OC(C)(C)O[C@H]3[C@@H]2O)cc1 | – | -5.97% [at 11.4 µM] (inactive)
5 | C/C(CCC(=O)OC[C@@H]1O[C@H](C#Cc2ccccc2)C=C[C@@H]1Oc1ccc(C)cc1)=N/O[C@@H](C)c1cc(-c2c(C)cc(C)cc2C)no1 | – | -4.43% [at 11.4 µM] (inactive)
6 | Cc1noc(C)c1-c1nccc(-n2ccnc2)n1 | 200 nM (active) | –
7 | CCOc1ccc(N2C(=O)CS/C2=N/NC(=O)COc2ccc3ccccc3c2)cc1 | 14100 nM (active) | –
8 | Cc1cc(F)ccc1S(=O)(=O)Nc1ccccc1C(=O)Nc1ccccc1N1CCOCC1 | – | -14.5% (inactive)
9 | CC(=O)OC[C@@H]1O[C@H](C/C=N\O[C@@H](C)c2cn([C@H]3COC[C@H]3O)nn2)C=C[C@@H]1OC(C)=O | – | -4.99% [at 11.4 µM] (inactive)
10 | Cc1ccc(/C=C2\SC(=S)N(CCCC(=O)Nc3ccccn3)C2=O)cc1 | 10000 nM (active) | –
11 | COc1cccc(=O)c2c(C)n(-c3cc(C)cc(C)c3)c(C)c12 | 10000 nM (active) | –
12 | Cc1noc(C)c1-c1nccc(N2CCOCC2)n1 | 631 nM (active) | –
13 | CC(C)OC(=O)c1cc2ccccc2oc1=O | 447 nM (active) | –
14 | O=C(O)c1c(Br)c(Br)c(Br)c(Br)c1C1c2ccc(O)cc2Oc2cc(O)ccc21 | – | -6.83% [at 2.29 µM] (inactive)
15 | CCN1C(=O)[C@H]2[C@H]3[C@H](O)[C@H](O)C/C(=N/O[C@@H](C)c4cn([C@H]5COC[C@H]5O)nn4)[C@@H]3CC[C@@H]2C1=O | – | -9.43% [at 11.4 µM] (inactive)
16 | CC(=O)N1CCc2cc(S(=O)(=O)CCC(=O)Nc3c(C)n(C)n(-c4ccccc4)c3=O)ccc21 | – | -24.8% (inactive)
17 | O=C(CSc1nc2ccccc2s1)N1c2ccccc2Sc2ccc(C(F)(F)F)cc21 | 1120 nM (active) | –
18 | CN(c1ccccc1)c1nc(-n2ccnc2)nc(-n2ccnc2)n1 | 158 nM (active) | –
19 | FC(F)(F)c1cccc(NC(=S)Nc2cccc(Cl)c2)c1 | 5010 nM (active) | –
20 | N=C(N)c1ccc(N=Nc2c(O)ccc3c2[nH]c2ccccc23)cc1 | 1580 nM (active) | –
21 | O=C1Oc2ccccc2C2(O)C3CCCCCC3C12 (stereo unspecified) | – | -3.13% (inactive)
22 | CSC(=N)N | – | -5.29% (inactive)
23 | CC[C@@]12CCCN3CCc4c(n(c5ccccc45)C(=O)C1)[C@H]32 | – | -9.85% [at 2.29 µM] (inactive)

Row | Compound | AC50 | activity, negative = inhibition
24 | Cc1cc(C)c2c(-n3cccc3)n[nH]c2n1 | 3550 nM (active) | –
25 | CCCCNC(=S)NNC(=O)c1sccc1C | 14100 nM (active) | –
26 | NC(N)=NC(=O)c1nc(Cl)c(N2CCCCCC2)nc1N | 1000 nM (active) | –
27 | Cc1noc(C)c1-c1nc(N(C)C)c2ccccc2n1 | 39.8 nM (active) | –
28 | O=c1c2ccccc2ncn1CCCSc1ccccc1 | 7080 nM (active) | –
29 | Cc1cc2c(cc1S(N)(=O)=O)S(=O)(=O)CCC2 | – | -16.8% [at 25.6 µM] (inactive)
30 | CCCNC(=O)OC[C@@H]1O[C@H](CCO/N=C2\c3cc(OC)ccc3O[C@H](c3cccc(OC)c3)[C@H]2O)C=C[C@@H]1Oc1ccc(OC)cc1 | – | -14.6% [at 11.4 µM] (inactive)
31 | CCc1cc2c(=O)c(-c3nc4ccccc4n3C)c(C)oc2c(CN(CC)CC)c1O | – | -17.4% (inactive)
32 | COc1cnc(NS(=O)(=O)c2ccc(N)cc2)nc1 | – | -7.79% [at 25.6 µM] (inactive)
33 | C[N+](C)(C)CCCSc1nc2ccccc2[nH]1 | – | -15.1% [at 11.4 µM] (inactive)
34 | CN(C)C(=O)c1ccc(-c2cncnc2NCc2cccs2)cc1 | 20000 nM (active) | –
35 | Cc1cnc(CNc2ncnc3ccc(-c4ccccc4CN(C)C)cc23)cn1 | – | -18.6% (inactive)
36 | COc1ccc2c(c1)c(=O)oc1c(C)c(OCC(=O)N3CCc4ccccc4C3)ccc12 | 2000 nM (active) | –
37 | Cc1nc2ccc(NC(=O)Nc3ccnc4cccnc34)cc2o1 | 1000 nM (active) | –
38 | CC#CCOC(=O)c1c(C)nc2sc3c(c2c1N)CC[C@@H](O)C3 | 25.1 nM (active) | –
39 | OCCN(CCO)c1ncnc2nc[nH]c12 | – | -9.2% [at 11.4 µM] (inactive)
40 | CC(C)(C)C(=O)N(CCN(C(=O)C(C)(C)C)c1ccccc1)c1ccccc1 | – | -6.47% (inactive)
41 | N#CCCn1c(=O)cnc2cnc(OCc3ccccc3)nc21 | 12600 nM (active) | –
42 | COc1cccc(C(=O)NCCN2CCOCC2)c1 | – | -9.55% (inactive)
43 | C/C(=N\NC(=S)Nc1ccc(F)cc1)C1CC1 | 1780 nM (active) | –
44 | C=CCn1c(Cc2ccc(OC)cc2)nnc1SCC(=O)c1cccc([N+](=O)[O-])c1 | – | -28.6% (inactive)
45 | Cc1ccc(Nc2nnc(-c3ccc4c(c3)OCO4)o2)c(C)c1 | 2510 nM (active) | –
46 | CC(C)(C)C(=O)[C@H]([C@@H](c1ccccc1)N1CCOCC1)N1CCOCC1 | – | -6.91% [at 11.4 µM] (inactive)

Row | Compound | AC50 | activity, negative = inhibition
47 | CC(CCC(=O)O)(c1cc(Br)c(O)c(Br)c1)c1cc(Br)c(O)c(Br)c1 | – | -17.9% [at 2.29 µM] (inactive)
48 | CN(C)Cc1ccccc1-c1nc(NC2CC2)c2ccccc2n1 | 5010 nM (active) | –
49 | COc1cc(C(=O)Nc2nc3ccc4nc(C)sc4c3s2)cc(OC)c1OC | – | -2.02% (inactive)
50 | Cc1nn(C)cc1CNC(=O)CCC(=O)O | – | -0.742% (inactive)
51 | c1cncc(-c2ccc3ncnc(N4CCNCC4)c3c2)c1 | 1260 nM (active) | –
52 | O=C(CC1CCCC1)Nc1ccc2c(c1)CCC2 | 15800 nM (active) | –
53 | O=C(/C=C/c1ccc2ccccc2c1)c1ccoc1 | 2240 nM (active) | –
54 | c1ccc(-c2nc(-c3cccs3)[nH]c2-c2ccccc2)cc1 | 1000 nM (active) | –
55 | CC(C)CN1CC2(CCN(C(=O)c3cccc(F)c3)CC2)C1 | – | 3.33% (inactive)
56 | Cc1noc(C)c1-c1nc(Nc2ccncc2)c2ccccc2n1 | 100 nM (active) | –
57 | CCCC(=O)Nc1cc(-c2cn3cccnc3n2)ccc1OC | 100 nM (active) | –
58 | O=S(=O)(Nc1ccc(Cc2ccncc2)cc1)c1ccc(Cl)c(Cl)c1 | 126 nM (active) | –
59 | CC(C)=NOC[C@@H](O)COCc1ccco1 | – | 4.83% [at 11.4 µM] (inactive)
60 | O=C1NCCc2c1[nH]c1ccccc21 | 2820 nM (active) | –
61 | CCc1ncc(CO)n1Cc1cccc2ccccc12 | – | -6.53% [at 11.4 µM] (inactive)
62 | O=C(Nc1ccccc1)c1ccccc1CC[N+](=O)[O-] | 15800 nM (active) | –
63 | COCCNc1nc(-c2cccc(OC)c2)nc2ccccc12 | 200 nM (active) | –
64 | O=S1(=O)C=C(N2CCOCC2)c2ccccc21 | 14100 nM (active) | –
65 | CCOC(=O)c1c(C)[nH]c(C(=O)OCC(=O)NC2CCS(=O)(=O)C2)c1C (stereo unspecified) | 12600 nM (active) | –
66 | COc1ccccc1NC(=O)Nc1nc(-c2cccnc2)nc2ccccc12 | 2510 nM (active) | –
67 | Cc1cccc(CNc2ncncc2-c2ccc3c(c2)OCO3)c1 | 126 nM (active) | –
68 | CC(C)OC(=O)C1=C2SCC(=O)N2C(N)=C(C#N)C1 | 1260 nM (active) | –
69 | COCC(=O)N1CCC2(CC1)CN(Cc1ccc(C#N)cc1)C2 | – | -6.96% (inactive)

Row | Compound | AC50 | activity, negative = inhibition
70 | O=C(O)CCc1ccc(-c2ccc(Cl)cc2)n1CCC(=O)O | – | -20.3% (inactive)
71 | O=C(Cn1c(SCC(=O)N2CCc3ccccc3C2)nc2ccccc21)NC1CCCC1 | – | -25.7% (inactive)
72 | O=C(O)C/C(=C\c1ccccc1)C(=O)O | – | -13% [at 11.4 µM] (inactive)
73 | N#Cc1c(-c2ccccc2)cc(C2CC2)nc1SCC(=O)c1cccs1 | 562 nM (active) | –
74 | COc1ccc(NC(=O)c2ccc(COc3ccccc3)o2)cc1 | 2510 nM (active) | –
75 | Cc1ccc(S(=O)(=O)NCc2ccccc2)cc1 | 501 nM (active) | –
76 | COc1ccc(C(=O)N2CCC3(CCCN(C(=O)Nc4cccc(F)c4)C3)CC2)cc1 | 20000 nM (active) | –
77 | O=C(O)c1ccc(/C=N\N=C2c3ccccc3-c3ccccc32)cc1 | 126 nM (active) | –
78 | Cc1cnc(CNc2ncncc2-c2ccc3c(c2)OCO3)cn1 | 2000 nM (active) | –
79 | COc1ccc([N+](=O)[O-])cc1NC1C2CC3CC(C2)CC1C3 (stereo unspecified) | – | -13.9% (inactive)
80 | CCOC(=O)/C(C#N)=C1/C=CN(C)C=N1 | – | -5.3% (inactive)
81 | COc1ccc(/C(O)=C2/C(=O)C(=O)N(Cc3cccnc3)C2c2ccco2)cc1OC (stereo unspecified) | – | 5.59% (inactive)
82 | O=C(NCC1CCCO1)c1onc(CSc2ccccc2F)c1C(=O)O (stereo unspecified) | – | 13.9% (inactive)
83 | Cc1cccc(OCC(=O)NNC(=O)CSc2ncc(C#N)c(N)n2)c1 | – | -11.1% (inactive)
84 | Cc1ccc(C(=O)c2cn[nH]c2-c2cc(Cl)ccc2O)cc1 | 14100 nM (active) | –
85 | CC1(C)N=C(N)N=C(N)N1c1cccc(CSc2ccccc2)c1 | – | -17.2% [at 2.29 µM] (inactive)
86 | CN(Cc1ccco1)c1cc(-c2cccnc2)ncn1 | 316 nM (active) | –
87 | Br/C(=N\Nc1nn[nH]n1)c1ccncc1 | – | -5.24% [at 11.4 µM] (inactive)
88 | COc1ccc(/C=N/NC(=S)NC2CCS(=O)(=O)C2)cc1OC (stereo unspecified) | 6310 nM (active) | –
89 | COc1cccc(-c2cc(NCc3ccc(OC)cc3OC)ncn2)c1 | 2000 nM (active) | –
90 | CCOc1ccc(-c2nnc3ccc(SC)nn23)cc1 | 1000 nM (active) | –
91 | Cc1cc(C)c(NC(=O)C2CCCN2C)c(C)c1 (stereo unspecified) | – | -11.5% (inactive)
